Test results from ChEMBL document CHEMBL3988442, “University of Dundee, Small-Polar-MMV Screening Library” (2021).
About 13,000 (27%) of roughly 48,000 compounds showed an effect of 50% or more. This is one part of the list.

Test system: Wolbachia pipientis
Assay: Anti-Wolbachia Cell-Based Screen
Assay type: functional
Parameters: scale not given: in the data most compounds retested in dose-response had high values
Details: 5 µM

Structure (SMILES)	Percent Effect
Cc1ccccc1C1(O)CCN(C(=O)CCc2cn3ccccc3n2)C1 (stereo not given)	-1.584%
CCOC(=O)c1c(NC(=O)C2CCN(C(C)=O)CC2)sc(C)c1CC	114.1%
CN(Cc1ccc(F)cc1)[C@@H]1CN(S(=O)(=O)N(C)C)C[C@H]1O	124.5%
CC(C)NS(=O)(=O)c1cc(C(=O)O)cc(-c2ccc3c(c2)OCO3)c1	10.97%
CC(C(=O)NCCOc1cccc(Cl)c1)n1cncn1 (stereo not given)	-0.6619%
CCc1nnc(CN2CCN(C(=O)c3ccccn3)CC2)o1	-6.012%
CC(Cn1cncc1-c1cnn(C2CCCCC2)c1)N1CCCCC1.Cl (stereo not given)	109.8%
CC(=O)N(Cc1noc(C)n1)C1CCN(Cc2cnc(C)s2)C1 (stereo not given)	83.55%
O=C(C1CCC1)N1C[C@@H]2CN(Cc3ccncc3)C(=O)[C@@H]2C1.O=C(O)C(F)(F)F	108.5%
Cc1cc(NC(=O)CNc2cccc(C(=O)N3CCCC(O)C3)c2)no1 (stereo not given)	-4.959%
O=C(CN(Cc1cccs1)C1CCS(=O)(=O)C1)NCC1CCCCC1 (stereo not given)	2.941%
Cl.Cl.NCC(=O)N1CCCC(c2cncc(Nc3ncccn3)n2)C1 (stereo not given)	-7.502%
O=C(C1CCC1)N1CCC(C2CCN(Cc3ccc(Cl)cc3)C2)CC1 (stereo not given)	11.03%
c1ccc(CNC[C@H]2COCc3nc4cccnc4n32)cc1	10.55%
Cc1ncsc1C(=O)N1CCc2nnc(C3CCCCN3C)n2CC1 (stereo not given)	103.3%
CC1CCN(CCNC(=O)c2ccn(-c3ccccc3)n2)CC1	84.83%
CN(C)CCOc1ccccc1N1CCN(C(=O)c2ccoc2)CC1	-4.916%
O=C(c1cc(COc2ccc3c(c2)OCO3)[nH]n1)N1CCCC(O)C1 (stereo not given)	-9.09%
CCc1nccn1C1CCCN(C(=O)Cc2cn3ccsc3n2)C1 (stereo not given)	106.2%
Cc1nc(N2CCOCC2)nc2c1CN(CC(=O)N(C)C)CC2	-19.6%
CN1CCN(c2cnn(CCn3cccn3)c(=O)c2)CC1	1.729%
Cc1cccnc1NC(=O)C1CCN(C(C)C(=O)NC(C)(C)C)CC1 (stereo not given)	-8.313%
CC(C)c1noc(CS(=O)(=O)Cc2nc(C(C)C)no2)n1	-3.73%
CN(CCc1cn[nH]c1)C(=O)C1CC(=O)N(Cc2ccccn2)C1 (stereo not given)	3.692%
O=C(N1CCOCC(O)C1)C1(c2ccc(Cl)cc2)CCC1 (stereo not given)	-14.09%

Structure (SMILES)	Percent Effect
CC(=O)Nc1ccc(CCC2(NC(=O)C3CCCO3)CCCCC2)cn1 (stereo not given)	144.1%
COc1ccc(OC)c(CNC2CCCc3nc(N(C)C)ncc32)c1 (stereo not given)	105.7%
O=C(O)[C@]12CCCN(Cc3ccncc3)[C@@H]1CCN(c1cnccn1)C2	15.13%
Cc1ccc(C(=O)N2CCCn3nc(CCC(=O)O)cc3C2)cc1Cl	11.92%
Cl.Fc1cccc(F)c1Cn1c(C2CCNCC2)cc2cccnc21	115.5%
Cc1cc(C(=O)NCC(C)N2CCc3ccccc32)on1 (stereo not given)	128.5%
CCC(CC)(CNC(=O)OC(C)(C)C)NC(=O)c1cnccn1	8.305%
Cc1cc(C)n(CC2CCCN2C(=O)Cc2csc(C)n2)n1 (stereo not given)	-5.348%
CCc1cnc2c(c1Nc1ccncc1)c(=O)n(C)c(=O)n2C	1.173%
CCn1ncnc1C1CC(=O)NCc2nc(N3CCCC3)sc21 (stereo not given)	88.25%
O=C(Cc1ccccc1)NCc1ccc(-c2ccccc2C(=O)O)cn1	101.1%
COCc1noc(Cn2c(C3CC3)nc3ccccc32)n1	95.56%
CCOC(=O)Cc1csc(NC(=O)c2ccc(=O)[nH]n2)n1	95.75%
CN(Cc1ncnn1C)C1CCN(c2sccc2C#N)C1=O (stereo not given)	7.621%
Cc1cc(C)n(C(=O)c2cn(C)nc2S(=O)(=O)N2CCSCC2)n1	-0.316%
Cc1[nH]c(-c2ccccc2)nc1C(=O)N1CCC(O)(CO)CC1	-2.686%
O=C(c1ccccc1OCC1CC1)N1CCCC(n2ccnc2)C1 (stereo not given)	8.934%
CCn1cc(CN2CCCCC2CCn2ccnc2C)cc1C#N (stereo not given)	-5.966%
CN1CCCN(C(=O)c2nc3c(o2)CN(C(=O)c2cccnc2)C3)CC1.O=C(O)C(F)(F)F.O=C(O)C(F)(F)F	-2.795%
Cc1nccc(N[C@H]2CN(CCC(=O)NC3CCCC3)C[C@@H]2C2CC2)n1	-19.22%
COC(=O)[C@@H]1Cc2ncn(C(C)C)c2CN1S(=O)(=O)Cc1ccccc1	1.678%
Cn1nc(CN2CCCC2)c2c1CN(C(=O)Nc1cccc(F)c1)CC2.O=C(O)C(F)(F)F	-17.26%
O=C(Cc1cccs1)N1CCc2nnc(COc3cncnc3)n2CC1	-9.187%
COCCN(Cc1ccco1)Cc1nc(-c2ccsc2)no1	17.38%
CC(C)S(=O)(=O)C(C)C(=O)NCc1ccccc1COc1ccccc1 (stereo not given)	92.84%

Structure (SMILES)	Percent Effect
CCNC(=O)C1CCN(Cn2nc(-c3ccccc3)oc2=O)CC1	32.26%
CC(C)N1[C@H](CN2CCCC2)C[C@@H]2CN(Cc3cnn(C)c3)CC[C@@H]21	1.544%
CSC1(CNc2ccc(Br)cn2)CCOCC1	-9.614%
Cc1nccn1C1CCCN(C(=O)c2ccc3cc[nH]c3c2)C1 (stereo not given)	104%
COCCNC(=O)[C@]12COC[C@H]1CN(c1cc(OC)ncn1)C2	-2.209%
Cc1csc(C2(NCCC(=O)N3CCOCC3)CCCC2)n1	-0.7458%
Cc1c(C2=NS(=O)(=O)N(C)C(C(=O)Nc3ccc(Br)cc3)=C2)cnn1C	158.8%
CN(Cc1cnn(C)c1)C1CCN(c2cccc(-c3cscn3)c2)CC1	-7.204%
Cc1nc(N2CCOCC2)nc2c1CCN(c1nccs1)CC2	1.797%
COCCC1(CO)CCCN(C(=O)c2cccnc2O)C1 (stereo not given)	1.104%
CNc1ncc(CN2CCC(c3nnsc3S(C)(=O)=O)CC2)cn1	122%
Fc1cccc2c1CCC2NCc1cnc(N2CCOCC2)nc1 (stereo not given)	3.105%
Cc1cnc(N2C[C@@H]3[C@@H](C(=O)NCC(C)C)CCS(=O)(=O)[C@@H]3C2)nc1	-2.009%
CCc1nc(CN2CCCN(c3ncnc4ccccc34)CC2)no1	29.73%
Cc1ccc(S(N)(=O)=O)cc1C(=O)NC1CCCC1	60.38%
CN(CCO)Cc1nnc(C2CCN(C(=O)C(C)(C)C)CC2)n1C	1.717%
O=C(CO[C@@H]1CC[C@H]2[C@H]1OCCN2CC1CCOCC1)N1CCCC1.O=C(O)C(F)(F)F	-8.196%
CC(C)c1ccc(OCCC(=O)N(C)CC(N)=O)cc1	4.31%
Cc1n[nH]c(C)c1NC(=O)CN1CCc2c(nc(C3CC3)n2C)C1	10.04%
COc1ccc(-n2ccc(C(=O)NCCN3CCCCC3)n2)cc1	102.6%
CC(=O)c1ccc(NC(=O)NCc2cccc(N(C)C)n2)cc1C	-13.49%
CN(C)c1cccc(C2CCCN2S(N)(=O)=O)c1 (stereo not given)	-8.581%
Cc1csc2c(N3CCC(NCCc4ccnn4C)CC3)ncnc12	1.51%
NC1(C(=O)NCC2CCCN(Cc3cccc4nonc34)C2)CCC1 (stereo not given)	-1.452%
CNC(=O)CCc1cc(C2CCCCN2C)nc(C)n1 (stereo not given)	129.2%

Structure (SMILES)	Percent Effect
CC(=O)N1CCCC1C(=O)NCCOc1c(C)cccc1C (stereo not given)	70.88%
CCn1c(Cn2ccnc2)nnc1C1CCN(Cc2ccc(C)o2)CC1	-1.566%
Cc1noc2ncc(S(=O)(=O)Nc3cc(C(C)(C)C)n[nH]3)cc12	-0.8197%
OCc1ccc(-c2nccn2CCc2nc3c(s2)CCCC3)o1	-5.43%
O=C(CCc1ccsc1)N1CCC(N2CCNC2=O)CC1	88.84%
O=C(NC1CCS(=O)(=O)C1)c1ccccc1SCc1cscn1 (stereo not given)	-4.386%
Cc1ccnc(N2Cc3cnn(Cc4ccc(F)cc4)c3C2)n1	-9.844%
O=C(Nc1cccc(C(F)(F)F)c1)C1CC(=O)N(Cc2ccccn2)C1 (stereo not given)	6.876%
CCc1cc(C(=O)N2CCCC(c3[nH]ncc3S(C)(=O)=O)C2)no1 (stereo not given)	122.4%
CCS(=O)(=O)N1CCC(c2cc3n(n2)[C@@H](C(F)(F)F)C[C@@H](C)N3)CC1	-9.512%
Cc1cc(C2CCC2)nc(N(C)Cc2ncccc2C)n1	22.22%
CCOc1ccccc1-n1c(C2CCC2)n[nH]c1=O	114.1%
CC(=O)c1c[nH]c(C(=O)N2CCN(C(C(N)=O)c3ccccc3)CC2)c1 (stereo not given)	-4.109%
CCOc1cc(Cl)ccc1CNC(=O)N1CCCC(CO)C1 (stereo not given)	-9.935%
COCc1noc(-c2ccc(N(C)Cc3cn(C)nc3C)nc2)n1	-0.7863%
CC(C)(C)C(O)CN1CCN(CC(=O)NC(C2CC2)C2CC2)CC1 (stereo not given)	12.33%
CCc1cnc(N2CC[C@H]3[C@@H]2CCC(=O)N3c2ccccc2)nc1.O=C(O)C(F)(F)F	97.82%
CCNC(=O)C(C)NC(=O)Nc1ccccc1Cl (stereo not given)	-14.58%
CC(C)C(NC(=O)NCCNc1ccccn1)c1cccs1 (stereo not given)	-3.383%
CCn1nc2c(cc1=O)CN(CC1CCCCO1)CC2 (stereo not given)	-5.782%
NCCCn1nc(C(F)(F)F)c2c1CCC2	77.67%
O=C(O)C(F)(F)F.O=C(c1ccccc1-c1ccccc1)N1C[C@@H]2CNC[C@]2(C(=O)O)C1	7.106%
CC1(C)COCCN1C(=O)CCc1nc(-c2ccccn2)no1	-0.8567%
Cc1ccc(C(=O)N2CCc3nc4c(C)csc4c(=O)n3CC2)cn1	130.6%
O=C1NC[C@@]2(C(=O)O)CN(Cc3cccc(CN4CCOCC4)c3)C[C@@H]12	-10.55%
